Source: PubChem BioAssay
Tau FP inhib: blocks human tau fibril formation measured by polarization; P10636; K18 P301L tau heparin fibrillization, Alexa594 FP, 6 h; Potency, µM (doses to about 57.7 µM), for the others: top-dose activity, negative = inhibition, hits mostly inhibitors; actives 0.39% (n = 280,000); also: potency is read from the fitted curve at half-maximal effect; nearly all actives have a fitted effect of over 55% in size
Target sequence (P10636 561-689 P618L limits assumed): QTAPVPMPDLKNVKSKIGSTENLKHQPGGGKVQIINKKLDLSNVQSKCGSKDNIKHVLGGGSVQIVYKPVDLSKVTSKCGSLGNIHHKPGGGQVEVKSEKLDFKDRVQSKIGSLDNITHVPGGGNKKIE
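K18 P301L tau (15 uM unlabeled/0.24 uM Alexa 594-labeled, final) + compound + heparin 20 uM final; 100 mM NaOAc pH 7; 6 hr 37 C; ThT 30 uM final added, 1 hr RT; FP ex 555/em 632 nm.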
FBPA coupling cs: inhibits coupling enzyme system, counter-screen for aldolase hits; activity change, negative = inhibition, % at 58.2 µM, hits read low; coupling enzyme system counterscreen, AmpLite Red fluorescence; actives 0.67% (n = 290,000); in the data active = activity change below about -30%
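Final compound at 57.5 uM, incubated 10 min at RT with coupling enzyme reagent (glyceraldehyde-3-phosphate), then 20 min with substrate and AmpLite Red detection. Fluorescence read at 525/598 nm; tests interference with the coupling assay, not aldolase inhibition.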
KDM4E inh: JMJD2E (human) inhibition | B2RXH2 | JMJD2E catalytic domain, FDH-coupled NADH fluorescence (FDH is formaldehyde dehydrogenase) | Potency, µM (highest dose often 57.1 µM), for inactives: at the top dose activity change, negative = inhibition, usual class: inhibitors | actives 1.6% (n = 230,000) | AID 2147; active = well fitted inhibition curve with a large enough effect, not every such curve was filed as active; inconclusive = small, poorly fitted or top-dose-only effect, or another doubt; inactive = no such curve, though single readings can be large or run the other way;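 also: potency is read from the fitted curve at half-maximal effect; 0% = wells with enzyme and -100% = buffer wells without enzyme; nearly all actives have a fitted effect of over 50% in size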
Target sequence (B2RXH2 1-337 limits assumed): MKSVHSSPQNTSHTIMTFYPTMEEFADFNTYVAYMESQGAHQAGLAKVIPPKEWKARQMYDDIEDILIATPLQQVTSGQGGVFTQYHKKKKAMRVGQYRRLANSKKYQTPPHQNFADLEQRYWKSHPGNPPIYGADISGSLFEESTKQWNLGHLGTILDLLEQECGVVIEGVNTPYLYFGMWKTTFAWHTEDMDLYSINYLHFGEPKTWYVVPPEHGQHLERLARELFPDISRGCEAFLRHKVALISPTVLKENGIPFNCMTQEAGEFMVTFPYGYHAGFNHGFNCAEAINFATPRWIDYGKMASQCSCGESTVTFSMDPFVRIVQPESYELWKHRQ
Tau fluor cs: counter-screen for tau fibril formation inhibitors | Potency, µM (doses to about 57.7 µM), for inactives: top-dose activity change, negative = decrease | tau K18 P301L Alexa594 fluorescence, heparin fibrillization | AID 1463 | actives 0.93% (n = 280,000); also: potency is read from the fitted curve at half-maximal effect; nearly all actives have a fitted effect of over 55% in size
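Human tau K18 P301L (15 uM unlabeled, 0.24 uM Alexa 594-labeled) in 100 mM sodium acetate pH 7 with 20 uM heparin, 6 hr at 37 C. ThT 30 uM added, 1 hr ambient; Alexa 594 FP and total fluorescence read at 555/632 nm.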
Tau ThT inhib: inhibitors of human tau fibril formation, thioflavin T binding; recombinant tau K18 P301L (four-repeat tau fragment), heparin-induced fibrillization, ThT fluorescence; Potency, µM (series often up to 57.4 µM), for inactives: at the top dose activity, negative = inhibition, usual class: inhibitors; actives 2.1% (n = 270,000); AID 1460; also: potency is read from the fitted curve at half-maximal effect; nearly all actives have a fitted effect of over 55% in size
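Aggregation was driven by heparin (20 uM final) acting on recombinant tau […] bearing P301L in 100 mM sodium acetate pH 7; fibrils were detected with Thioflavin T.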
Starred values were filed as active, the others as inactive; ? = inconclusive; nt = no result given; [ ] = dose if it differs, or a comment. Compounds with a hit are over-represented: about 3% of the library has one in this group of screens. Unless noted, calls follow the shape of the dose curve; as a rule, active = well fitted curve in the direction sought with a large enough effect; inconclusive = small, poorly fitted or top-dose-only effect, or another doubt; inactive = no such curve, though single readings can be large; an effect the other way counts as inactive or inconclusive. Unless noted, % is scaled to controls: 0 for no effect and ±100 for the full control effect.

SMILES | Tau FP inhib | FBPA coupling cs | KDM4E inh | Tau fluor cs | Tau ThT inhib
O=C(c1ccc2nc(-c3ccco3)c(-c3ccco3)nc2c1)N1CCN(c2ccccc2)CC1 | -2% | -40* | ? | ? | ?
CCC(=O)CC | nt | 0 | nt | nt | nt
CC1(C)Cc2ccccc2C2=NNC(=O)C2=N1 | ? | -57* | ? | -12% | 16µM*
CC(C)c1cc[n+](-c2nc([O-])sc2C=O)cc1 | -25% | -40* | ? | -25% | 35µM*
Oc1ccc(C=Nc2ccccc2-c2nc3ccccc3[nH]2)c(O)c1 | ? | -7 | ? | ? | ?
CC1=NOC(=O)/C1=C\c1ccc(-c2ccc(Cl)cc2Cl)o1 | -5% | 0 | -5% | ? | 20µM*
Cc1cccc2c1NC(=O)/C2=C\C(=O)c1cccs1 | 6% | -3 | 1% | -26% | 22µM*
NCC(=O)N[C@@H](CCCN=C(N)N)C(=O)NCC(=O)N[C@@H](CCC(=O)O)C(=O)N[C@@H](CO)C(=O)O | nt | 0 | nt | nt | nt
CC(=O)C1=C(C)NC(SCC(=O)c2cc(Cl)ccc2Cl)=C(C#N)C1c1ccco1 (stereo unspecified) | ? | -24 | ? | ? | 28µM*
CCN(CC)C(=O)c1sc2nc(-c3cccs3)cc(-c3cccs3)c2c1N | -5% | 0 | ? | ? | ?
Cc1ccc(NC(=O)C2CCN(C(=O)c3cnn(-c4ccccc4)c3-n3cccc3)CC2)cc1C | 4% | nt | nt | -19% | -14%
Cc1ccc(C)c(CN2C(=O)c3ccccc3S(=O)c3ccc(C(=O)N(C)Cc4ccccc4)cc32)c1 (stereo unspecified) | ? | nt | nt | -13% | -5%
Cc1cc(/C=C(/C#N)C(=O)Nc2ccccc2)c(C)n1-c1cccnc1 | 3% | nt | 4% | 6% | -3%
O=c1c(O)c(-c2ccc(O)cc2)oc2cc(O)cc(O)c12 | 8% | -5 | ? | ? | 13µM*
c1ccc(-c2ccc(OCCN3CCCC3)cc2)cc1 | nt | 0 | nt | nt | nt
COc1cccc(-n2c(SCc3ccccc3C)nc3c([nH]c4ccccc43)c2=O)c1 | -1% | nt | nt | -16% | -5%
CCCN(Cc1ccc(N(C)C)cc1)CC1CC1 | -6% | -50* | -9% | -9% | -11%
O=C(/C=C/NNC(=O)c1ccc(Br)cc1)c1ccccc1 | -3% | 2 | -12% | ? | 25µM*
O=C1c2ccccc2-c2onc3ccc(NCc4ccco4)c1c23 | 25µM* | -43* | -9% | 4.5µM*[quencher] | 3.2µM*
Cc1[nH]c2c(ccc3ccccc32)c1C1C(CCN)C1(C)C (stereo unspecified) | ? | -2 | ? | 16µM*[quencher] | ?
COc1cc(SC#N)ccc1N=Cc1c(C)[nH]n(-c2ccc(C)cc2C)c1=O | ? | 2 | -2% | -21% | 14µM*
CC1=NN(c2ccccc2)C(=O)C1N=Nc1ccc(S(N)(=O)=O)cc1 (stereo unspecified) | -8% | 4 | -14% | -22% | ?
N#C/C(=C\c1ccccn1)c1nc2ccccc2s1 | ? | -1 | -18% | 14µM*[quencher] | 8.9µM*
CC1(OC(=O)C2CCCC2)C(=O)C=C2C=C(c3ccsc3)N(Cc3ccco3)C=C2C1=O (stereo unspecified) | -4%[11.6 µM] | -2 | ? | -14%[11.6 µM] | ?
CCC(=O)Oc1c(Sc2ccc(Cl)cc2)c(C)nn1-c1ccccc1 | ? | nt | nt | -30% | 22µM*
SMILES | Tau FP inhib | FBPA coupling cs | KDM4E inh | Tau fluor cs | Tau ThT inhib
CNc1sc(C(=O)c2ccc(F)cc2)c(N)c1-c1nc2ccccc2s1 | -1% | 0 | -1% | ? | 16µM*
N=C(N)S/C=C\C(=O)O | ? | 1 | -11% | -19% | 28µM*
Cc1cc(/C=C2/C(=O)N(C)C(=S)N2C)ccc1N1CCCC1 | -3% | 0 | -18% | ? | 4µM*
O=C(/C=C/c1ccccc1)N1CCN(Cc2cc(=O)n3nc(-c4ccccc4)sc3n2)CC1 | 5% | nt | nt | 12% | ?
Cc1ccc(S(=O)(=O)n2nc(-c3ccccc3)nc2NCc2ccc(Cl)cc2)cc1 | ? | nt | nt | ? | -14%
COc1cc(/C=C2\C(=O)NN(c3ccc(C)cc3)C2=O)cc([N+](=O)[O-])c1O | -4% | 0 | -13% | ? | 13µM*
COc1ccc(/C=N/Nc2nc3ccccc3s2)cc1O | 9% | 0 | -30% | 13µM*[quencher] | 13µM*
COc1cccc(NC(=S)N(CCc2c(C)[nH]c3ccc(C)cc23)Cc2cccs2)c1 | 6% | 3 | 8% | -8% | -3%
CCOc1ccccc1-c1nnc2n1N=C(c1c(OC)cccc1OC)CS2 | nt | 4 | nt | nt | nt
CCc1ccc(NC(=O)C2CCN(C(=O)N3CC(CC)Oc4ccccc43)CC2)cc1 (stereo unspecified) | ? | nt | nt | 16µM*[quencher] | ?
CCN(CC)c1ccc(/C=N/NS(=O)(=O)c2ccc(C)c([N+](=O)[O-])c2)cc1 | -3% | 0 | -4% | ? | ?
COc1ccc(C(=O)ON=C2C=C(C)C(=O)C(C)=C2)cc1 | 0% | -21 | -9% | -1% | 2%
CCOc1ccc(CNc2cccc(SC)c2)cc1 | -37% | -12 | -26% | -31% | 16µM*
O=C(/C=C/c1ccc([N+](=O)[O-])cc1)Nc1ncc([N+](=O)[O-])s1 | 10% | 8 | 4% | ? | 3.5µM*
Cc1ccc(N=Cc2c(O)ccc3ccccc23)cc1F | ? | -47* | -5% | -29% | ?
CN1C2C=C3C(C#N)=C(N)C(C#N)(C#N)[C@@H](c4cccc(F)c4)[C@@H]3C1CC2 (stereo partly specified) | ? | -7 | ? | -9% | 20µM*
COC(=O)c1c(NC(=O)COC(=O)c2ccc(NC(=O)CC#N)cc2)sc2c1CCCCC2 | -1% | -4 | 5µM* | -22% | -14%
O=C(Nc1cc(Cl)cc(Cl)c1)c1ccc(F)c(S(=O)(=O)N2CCCC2)c1 | 14µM* | nt | nt | ? | -5%
O=C(CCCN1C(=O)/C(=C/c2cccs2)SC1=S)Nc1ccc(O)c(C(=O)O)c1 | 0% | 18 | 4% | ? | 8.9µM*
O=S(=O)(c1ccc(Cl)cc1)N1CCN(Cc2ccc(O)c3ncccc23)CC1 | 0% | 2 | 25µM* | -16% | ?
CC(=O)C1=C(c2ccc(F)cc2)N(C(C)=O)n2c(nnc2C2CCCCC2)S1 | -15% | nt | nt | -13% | ?
O=C(CSc1ncc(-c2ccccc2)[nH]1)Nc1cccc(C(F)(F)F)c1 | ? | nt | nt | 16µM*[quencher] | -16%
COc1cccc(Nc2ncnc3c2cnn3-c2cccc(C)c2)c1 | ? | -13 | ? | ? | -3%
O=C1c2ccccc2C2=Nc3ccccc3SC(c3ccc(Cl)cc3)C12 (stereo unspecified) | -17% | -2 | -9% | ? | ?
COC(=O)c1cccc(N2C(=O)C(Cl)=C(N3CCOCC3)C2=O)c1 | 28µM* | 2 | -2% | ? | 14µM*
Oc1ccc(/C=C/c2nc(-c3ccccc3O)n(-c3ccccc3)n2)cc1 | ? | -6 | ? | 32µM*[quencher] | ?
CCOC(=O)N1CCN(c2ncnc3c2[nH]c2ccc(F)cc23)CC1 | 7% | -3 | ? | -30% | ?
